Assay outcomes: PubChem, Sanford-Burnham Center for Chemical Genomics
In the library only some 31% were active in any assay of this set; here they are far more common.
CYP2C19 inh: inhibitors of human CYP2C19; P33261; CYP2C19 Supersomes, luciferin-H EGE luminescence, 30 min; inhibition, % at 5 µM; actives 21% (n = 96,000);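 active means CYP2C19 inhibition above a set limit at 5 µM in the primary screen, cut at about 50% in these data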
Target sequence (P33261 whole entry, looked up): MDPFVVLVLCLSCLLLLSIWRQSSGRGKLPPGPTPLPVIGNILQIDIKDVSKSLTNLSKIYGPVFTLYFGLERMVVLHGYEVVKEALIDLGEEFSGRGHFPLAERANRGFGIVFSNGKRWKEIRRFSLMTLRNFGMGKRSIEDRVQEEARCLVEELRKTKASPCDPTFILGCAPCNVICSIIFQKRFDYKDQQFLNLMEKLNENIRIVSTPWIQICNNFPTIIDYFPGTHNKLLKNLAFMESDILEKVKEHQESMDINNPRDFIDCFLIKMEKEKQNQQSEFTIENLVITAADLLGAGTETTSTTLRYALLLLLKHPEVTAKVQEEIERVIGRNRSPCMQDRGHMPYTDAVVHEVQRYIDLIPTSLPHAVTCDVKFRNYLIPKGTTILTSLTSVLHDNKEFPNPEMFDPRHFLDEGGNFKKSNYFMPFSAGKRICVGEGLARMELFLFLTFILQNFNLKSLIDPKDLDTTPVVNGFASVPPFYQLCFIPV
CYP2C9 act: activators of human CYP2C9; activation factor at 5 µM; actives 1.4% (n = 96,000); recombinant CYP2C9, luciferin-H conversion, luminescence; hits give high values; factor 1 = untreated enzyme, 0 = blocked; AID 1024; P11712;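 active means activation factor of 2 or more for CYP2C9 at a 5 µM dose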
CYP2C9 inhib: blocks human cytochrome P450 2C9 | P11712 | actives 20% (n = 96,000) | inhibition, % at 5 µM | CYP2C9 Supersomes, luciferin-H conversion, luminescence;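 active means blocking of liver enzyme CYP2C9 beyond about 50% at 5 µM, limit read from the data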
CYP2C19 act: increases human CYP2C19 enzyme activity; activation factor at 5 µM; recombinant CYP2C19, luciferin-H EGE luminescence; hits give high values; 0 = fully inhibited enzyme, 1 = untreated enzyme; AID 1025; 96,000 tested, under 10 active; P33261;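 active means activation factor of at least 2 at 5 µM in the primary screen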
Numbers stand for hits.

Results for COc1ccc(OC)c(NC(=O)C(CCS(C)(=O)=O)NC(C)=O)c1 (stereo not given) ?
CYP2C19 inh: inactive; CYP2C9 act: inactive; CYP2C9 inhib: inactive; CYP2C19 act: inactive

What do the screens show for `CN(CCNC(=O)C1CCN(S(=O)(=O)c2cnc[nH]2)CC1)Cc1ccccc1`?
CYP2C19 inh: inactive; CYP2C9 act: inactive; CYP2C9 inhib: 52; CYP2C19 act: inactive

What do the screens show for `O=C(NCc1ccccc1)c1ccc(CS(=O)(=O)c2ccccc2)o1`?
CYP2C19 inh: inactive; CYP2C9 act: inactive; CYP2C9 inhib: inactive; CYP2C19 act: inactive

How did Cc1ccsc1C(=O)NNC(=O)Nc1ccc(Cl)c(Cl)c1 do in these assays?
CYP2C19 inh: inactive; CYP2C9 act: inactive; CYP2C9 inhib: inactive; CYP2C19 act: inactive

What do the screens show for `O=C(NCC1COc2ccccc2O1)C1CCCN(S(=O)(=O)c2cccc3nsnc23)C1` (stereo not given)?
CYP2C19 inh: 54; CYP2C9 act: inactive; CYP2C9 inhib: 61; CYP2C19 act: inactive

How did COc1ccc(-c2nc(C#N)c(NCc3ccc(F)cc3)o2)cc1OC do in these assays?
CYP2C19 inh: inactive; CYP2C9 act: inactive; CYP2C9 inhib: inactive; CYP2C19 act: inactive

How did Cc1nnc(SCc2cnc(-c3ccc(C(C)C)cc3)s2)n1C do in these assays?
CYP2C19 inh: inactive; CYP2C9 act: inactive; CYP2C9 inhib: inactive; CYP2C19 act: inactive

Results for Cc1ccc(NC(=S)Nc2ccc(Br)cc2)cc1 ?
CYP2C19 inh: 89; CYP2C9 act: inactive; CYP2C9 inhib: inactive; CYP2C19 act: inactive

How did Cc1ccc(Cl)cc1NC(=O)Cn1cc2c(n1)CCCC2 do in these assays?
CYP2C19 inh: inactive; CYP2C9 act: inactive; CYP2C9 inhib: inactive; CYP2C19 act: inactive

What do the screens show for `COc1ccc(NC(=S)N(CCc2nc3cc(C)c(C)cc3[nH]2)Cc2cccnc2)cc1`?
CYP2C19 inh: inactive; CYP2C9 act: inactive; CYP2C9 inhib: inactive; CYP2C19 act: inactive

What do the screens show for `COc1ccccc1NC(=O)C(C)NS(=O)(=O)c1ccc(F)cc1` (stereo not given)?
CYP2C19 inh: 53; CYP2C9 act: 3; CYP2C9 inhib: inactive; CYP2C19 act: inactive

How did Oc1ccc(-c2nc3ncccn3c2Nc2ccc3c(c2)OCCO3)cc1 do in these assays?
CYP2C19 inh: inactive; CYP2C9 act: inactive; CYP2C9 inhib: 69.7; CYP2C19 act: inactive

Results for CCCCCCn1c(SCC(=O)c2c(N)n(C)c(=O)n(C)c2=O)nc2ccccc21 ?
CYP2C19 inh: inactive; CYP2C9 act: inactive; CYP2C9 inhib: 75; CYP2C19 act: inactive

What do the screens show for `O=C(NCCO)c1ccc2nc(-c3ccco3)c(-c3ccco3)nc2c1`?
CYP2C19 inh: inactive; CYP2C9 act: inactive; CYP2C9 inhib: inactive; CYP2C19 act: inactive

How did N#CC1=C(N)SC(N)=C(C#N)C1CCC1CCCCC1 do in these assays?
CYP2C19 inh: inactive; CYP2C9 act: inactive; CYP2C9 inhib: inactive; CYP2C19 act: inactive

Results for O=C(O)CCSc1nnc(-c2cccnc2)n1-c1ccccc1 ?
CYP2C19 inh: inactive; CYP2C9 act: inactive; CYP2C9 inhib: inactive; CYP2C19 act: inactive

What do the screens show for `CCN1CCN(c2cc(=O)n(-c3cc(Cl)ccc3C)c(=O)[nH]2)CC1`?
CYP2C19 inh: inactive; CYP2C9 act: inactive; CYP2C9 inhib: 60; CYP2C19 act: inactive

How did CSCCC1NC2(C(=O)Nc3c2ccc(Cl)c3C)[C@@H]2C(=O)N(C3CCCC3)C(=O)[C@H]12 (stereo not given in full) do in these assays?
CYP2C19 inh: 91; CYP2C9 act: inactive; CYP2C9 inhib: 91; CYP2C19 act: inactive

Results for Cc1ccccc1-n1nc(C)c2cc(C(=O)N3CCN(S(=O)(=O)c4ccc(F)cc4)CC3)sc21 ?
CYP2C19 inh: inactive; CYP2C9 act: inactive; CYP2C9 inhib: 75; CYP2C19 act: inactive

Results for O=C(CSc1nnc(CNc2ccc(Cl)cc2)o1)Nc1nc2ccccc2s1 ?
CYP2C19 inh: inactive; CYP2C9 act: inactive; CYP2C9 inhib: inactive; CYP2C19 act: inactive

Results for CC(C)C(c1nnnn1Cc1ccco1)N1CCN(C2CCCC2)CC1 (stereo not given) ?
CYP2C19 inh: inactive; CYP2C9 act: inactive; CYP2C9 inhib: inactive; CYP2C19 act: inactive

How did O=C(CCCN1C(=O)c2ccccc2C1=O)Nc1ccc(S(=O)(=O)N2CCCCC2)cc1 do in these assays?
CYP2C19 inh: 63.4; CYP2C9 act: inactive; CYP2C9 inhib: 94.2; CYP2C19 act: inactive

What do the screens show for `CCCCN(c1ccccc1)S(=O)(=O)c1ccc2c(c1)CCN2C(=O)CCC(=O)O`?
CYP2C19 inh: inactive; CYP2C9 act: inactive; CYP2C9 inhib: inactive; CYP2C19 act: inactive

What do the screens show for `Fc1ccc(OCc2nn3cnnc3s2)cc1`?
CYP2C19 inh: 79; CYP2C9 act: inactive; CYP2C9 inhib: inactive; CYP2C19 act: inactive

Results for CCCOc1ccc(OCCSc2ncccn2)cc1 ?
CYP2C19 inh: inactive; CYP2C9 act: inactive; CYP2C9 inhib: 50; CYP2C19 act: inactive

What do the screens show for `O=C(NCCCn1ccnc1)C(Cc1ccccc1)N1C(=O)c2ccccc2C1=O` (stereo not given)?
CYP2C19 inh: 64; CYP2C9 act: inactive; CYP2C9 inhib: 62; CYP2C19 act: inactive

Results for COc1ccc(NC(=O)C2CCCN2S(=O)(=O)c2ccc3c(c2)CCC(=O)N3)cc1Cl (stereo not given) ?
CYP2C19 inh: inactive; CYP2C9 act: inactive; CYP2C9 inhib: 65.2; CYP2C19 act: inactive

Results for CC1(C)CN=C(NC2CCCCC2)S1 ?
CYP2C19 inh: inactive; CYP2C9 act: inactive; CYP2C9 inhib: inactive; CYP2C19 act: inactive

How did CCn1c(=O)cc(SCC(=O)NCCCN2CCN(c3ccc(F)cc3)CC2)c2ccccc21 do in these assays?
CYP2C19 inh: inactive; CYP2C9 act: inactive; CYP2C9 inhib: inactive; CYP2C19 act: inactive

How did Cc1c(Cl)c([N+](=O)[O-])nn1CC(=O)NC(C)C1CC2CCC1C2 (stereo not given) do in these assays?
CYP2C19 inh: 59; CYP2C9 act: inactive; CYP2C9 inhib: inactive; CYP2C19 act: inactive

What do the screens show for `CC(NC(=O)CN1C(=O)COc2ccccc21)c1ccccc1` (stereo not given)?
CYP2C19 inh: 88.6; CYP2C9 act: 2.2; CYP2C9 inhib: inactive; CYP2C19 act: inactive

Results for Cc1ccc(C)n1NC(=O)c1cccc(Cl)c1 ?
CYP2C19 inh: inactive; CYP2C9 act: inactive; CYP2C9 inhib: inactive; CYP2C19 act: inactive

What do the screens show for `CCN(CCO)c1nc(SC)nc2c1sc1nc(-c3ccco3)c3c(c12)CCC3`?
CYP2C19 inh: inactive; CYP2C9 act: inactive; CYP2C9 inhib: inactive; CYP2C19 act: inactive

What do the screens show for `Cn1nnc2cc(C(=O)NCc3ccc4c(c3)OCO4)ccc21`?
CYP2C19 inh: 52; CYP2C9 act: inactive; CYP2C9 inhib: inactive; CYP2C19 act: inactive

Results for O=c1[nH]c(N2CCOCC2)nc2c1CCCC2 ?
CYP2C19 inh: inactive; CYP2C9 act: inactive; CYP2C9 inhib: inactive; CYP2C19 act: inactive

Results for O=C(COc1ccccc1)Nc1cc(C(F)(F)F)ccc1N1CCCC1 ?
CYP2C19 inh: inactive; CYP2C9 act: inactive; CYP2C9 inhib: inactive; CYP2C19 act: inactive

Results for CC(C)CC(c1nnnn1C(C)C)N1CCN(c2ccccc2)CC1 (stereo not given) ?
CYP2C19 inh: inactive; CYP2C9 act: inactive; CYP2C9 inhib: 68; CYP2C19 act: inactive

How did O=C(Cn1nc(-c2ccc(Cl)cc2)ccc1=O)NCc1ccc2c(c1)OCO2 do in these assays?
CYP2C19 inh: 52; CYP2C9 act: inactive; CYP2C9 inhib: 77; CYP2C19 act: inactive

How did O=C(O)CCCc1nc(-c2ccccc2)no1 do in these assays?
CYP2C19 inh: inactive; CYP2C9 act: inactive; CYP2C9 inhib: inactive; CYP2C19 act: inactive
